Measured values taken from ChEMBL document CHEMBL3988442, “University of Dundee, Small-Polar-MMV Screening Library” (2021).
The campaign covered roughly 38,000 compounds. About 1,200 (3.2%) showed an effect of 50% or more. The median lay at about -58%. The sample holds strong results, similar compounds and a random draw of the others, so the mix is not that of the screen.

Tested on: Plasmodium falciparum
Assay: Calibr Malaria Delayed Death Assay SOP
Type: functional, organism-based
Parameters: scale not given: in the data most compounds retested in dose-response had high values
Settings: concentration 4.99e-06 (unit not given; other assays of the set use mol/L)

Which “Percent Effect” value does the source give for `CCNc1ccnc(NC2CCN(CC(N)=O)CC2)n1` here?
The value was -56.83%.

How did the “Percent Effect” value turn out when `c1coc(CN2CCO[C@@]3(CCC[C@@H]3COCc3nccs3)C2)c1` was run?
The value was 10.79%.

For `CSc1ccc(CNC2(c3ccc(F)cc3)CCOCC2)cc1`, which “Percent Effect” value is on record?
Its value is 28.49%.

Which “Percent Effect” value does the source give for `COc1ccc(CN2C[C@@H](O)[C@](O)(CNC(=O)c3ccccn3)C2)cc1` here?
The value was -63.46%.

Which “Percent Effect” value does the source give for `CS(=O)(=O)NC1CCN(C(=O)NCc2cccnc2)CC1` here?
The value was -62.74%.

For `Cc1cc(CNC(=O)c2ccno2)c(C)o1`, which “Percent Effect” value is on record?
The value was -93.35%.

With `CCC(C)NC(=O)Cn1ncc2c1c(C)nn2CC` (stereo unspecified) as the compound, how does the “Percent Effect” value read?
Its value is -14.73%.

Which “Percent Effect” value does the source give for `CC(C)c1ccc(C(=O)N2CCOCC2CC(=O)c2ccco2)cn1` (stereo unspecified) here?
Its value is -33.41%.

How did the “Percent Effect” value turn out when `CCOc1cccc(CNc2ccccc2C(F)(F)F)c1O` was run?
Its value is -100.4%.

`O[C@@]1(CN2CCN(Cc3ccncc3)CC2)CCCN2CCCC[C@@H]21` was tested. Which “Percent Effect” value did it give?
Its value is -71.07%.

With `CCCc1nnc([C@H]2CCN(Cc3ncc[nH]3)C2)o1` as the compound, how does the “Percent Effect” value read?
Its value is -53.09%.

How did the “Percent Effect” value turn out when `CSCc1cc(C(=O)NC2(C#N)CC2)ccc1F` was run?
Its value is -114.4%.

`CC(Nc1ccc(F)cc1)c1nnnn1-c1ccccc1` (stereo unspecified) was tested. Which “Percent Effect” value did it give?
Its value is -147.9%.

How did the “Percent Effect” value turn out when `O=C(NCc1ccccn1)[C@H]1COC[C@H]2CN(CC3CC3)C[C@H]21.O=C(O)C(F)(F)F.O=C(O)C(F)(F)F` was run?
The value was -42.42%.

With `CC(=O)NC1CCCN(C(=O)NCc2cccnc2N(C)C)C1` (stereo unspecified) as the compound, how does the “Percent Effect” value read?
The value was -14.71%.

Which “Percent Effect” value does the source give for `COc1ccc(NCC(=O)NCC(=O)N2CCCC2)c(C(F)(F)F)c1` here?
The value was -93.16%.

For `COCCN(Cc1sccc1C)C(=O)C1CCN(C(C)C)CC1`, which “Percent Effect” value is on record?
Its value is 57.24%.

With `COc1ccc(Cl)cc1-c1nc(N)nc(N(C)C)n1` as the compound, how does the “Percent Effect” value read?
The value was -104.8%.

With `CN1CCn2c(-c3cccc(F)c3)cnc2C12CCN(CC1CC1)CC2.O=C(O)C(F)(F)F.O=C(O)C(F)(F)F.O=C(O)C(F)(F)F` as the compound, how does the “Percent Effect” value read?
The value was 75.26%.

How did the “Percent Effect” value turn out when `O=C(c1ccnc(N2CCOC(C(F)(F)F)C2)c1)N1CCCC1` (stereo unspecified) was run?
The value was -34.44%.

Which “Percent Effect” value does the source give for `CC(NCC1CCN(CCO)CC1)c1ccc(OC(F)(F)F)cc1` (stereo unspecified) here?
Its value is 93.49%.

Which “Percent Effect” value does the source give for `COc1ccc(C(C)CCNC2CCN(c3ccccn3)CC2)cc1` (stereo unspecified) here?
The value was 67.25%.

Which “Percent Effect” value does the source give for `Cc1nc2c(c(N(C)CC3Cc4ccccc4CN3C)n1)CCNCC2` (stereo unspecified) here?
The value was 41.97%.

For `CCC(CO)N(Cc1cccs1)C(=O)CNS(=O)(=O)c1cccs1` (stereo unspecified), which “Percent Effect” value is on record?
The value was -105.8%.

For `COCC1CC2(CCN(CC3CC3)CC2)CN1Cc1csc(C)n1.O=C(O)C(F)(F)F.O=C(O)C(F)(F)F` (stereo unspecified), which “Percent Effect” value is on record?
Its value is 52%.

For `COc1ncc(-c2cc(NC3CCCC3)nc3[nH]ccc23)c(OC)n1`, which “Percent Effect” value is on record?
Its value is 74.29%.

How did the “Percent Effect” value turn out when `COCCN(C/C=C/c1ccccc1)Cc1nccs1` was run?
The value was -11.48%.

How did the “Percent Effect” value turn out when `O=C(NCC1(O)CCC1)c1cccc(-n2cccn2)c1` was run?
The value was -36.51%.

How did the “Percent Effect” value turn out when `Cc1csc(C2CCCCN2C(=O)CN(C)C2CC2)n1` (stereo unspecified) was run?
The value was -127%.

With `N#Cc1ccccc1CN1CCc2sccc2C1` as the compound, how does the “Percent Effect” value read?
Its value is -109.2%.

Which “Percent Effect” value does the source give for `Cc1nc(-c2cccc(N3CCC(N4CCCC(C#N)C4)CC3)c2)cs1` (stereo unspecified) here?
The value was -24.98%.

`Cc1cccc(OC2CCN(Cc3ncc[nH]3)CC2)c1` was tested. Which “Percent Effect” value did it give?
The value was 7.466%.

How did the “Percent Effect” value turn out when `COC(=O)CNC(=O)CCCn1cnc2ccccc2c1=O` was run?
Its value is -30.86%.

`CC1(C)CC(N(Cc2cccnc2)Cc2cccnc2)CC(C)(C)N1.O=C(O)CC(O)(CC(=O)O)C(=O)O` was tested. Which “Percent Effect” value did it give?
The value was -10.22%.

With `CSCc1ccc(C(=O)N2CCN(CC(C)O)CC2)cc1` (stereo unspecified) as the compound, how does the “Percent Effect” value read?
Its value is -108.1%.

Which “Percent Effect” value does the source give for `CCN(CC)C(=O)COc1nc(C(C)C)no1` here?
Its value is -177.8%.

Which “Percent Effect” value does the source give for `Fc1ccc2[nH]c(C3CCCN3Cc3c[nH]cn3)nc2c1` (stereo unspecified) here?
The value was 80.29%.

For `CC(C)(C)c1cn2c(n1)C(CNCc1ccccn1)CCC2` (stereo unspecified), which “Percent Effect” value is on record?
The value was 92.56%.

With `N#CCCSc1nnc(Cc2ccccc2F)o1` as the compound, how does the “Percent Effect” value read?
The value was 0.1656%.

`COc1ccc2c(c1)OCC(CNC(=O)c1cc(C(C)C)on1)C2` (stereo unspecified) was tested. Which “Percent Effect” value did it give?
The value was -29.19%.

With `CCN(CC)CCn1cnc(-c2ccccc2)c1-c1ncc[nH]1` as the compound, how does the “Percent Effect” value read?
The value was -50.85%.

For `CC(=O)N1CCO[C@@H]2CN(Cc3cccc(Cl)c3)C[C@@H]2C1.O=C(O)C(F)(F)F`, which “Percent Effect” value is on record?
Its value is -40.86%.

Which “Percent Effect” value does the source give for `CS(=O)(=O)CCNC(=O)Nc1sc2ccccc2c1Cl` here?
The value was -106.1%.

`CC(C)OCCC(=O)N1CCN(CC(O)c2ccccc2)CC1` (stereo unspecified) was tested. Which “Percent Effect” value did it give?
The value was -51.21%.

With `CNc1ncc(CN(C)c2nc(C3CCCC3)nc3c2cnn3C)cn1` as the compound, how does the “Percent Effect” value read?
Its value is -13.34%.

`COCCN(CC1CCCN(C2Cc3ccccc3C2)C1)C(=O)COC` (stereo unspecified) was tested. Which “Percent Effect” value did it give?
Its value is 37.76%.

How did the “Percent Effect” value turn out when `CN(Cc1cnc(N)nc1)CC1CCCN(CCc2ccc(Cl)cc2)C1` (stereo unspecified) was run?
The value was -42.11%.

Which “Percent Effect” value does the source give for `CC(=O)N1CCc2[nH]c(=O)ccc2C1` here?
Its value is -39.7%.

How did the “Percent Effect” value turn out when `COc1cncc(-n2nc(C)c(CC(C)=O)c2C)c1` was run?
Its value is -95.89%.

How did the “Percent Effect” value turn out when `C[C@]1(O)CN(CCO)CC[C@@H]1Oc1cccc(F)c1` was run?
The value was 63.55%.

`O=C(O)C(F)(F)F.O=C([C@@H]1CCO[C@@H]2CCN(Cc3cccs3)C[C@H]21)N1CCCCO1` was tested. Which “Percent Effect” value did it give?
The value was -36.32%.

With `O=C(c1cccnc1)N1CCC2(CC1)CN(c1ccccn1)CCO2` as the compound, how does the “Percent Effect” value read?
The value was -57.82%.

For `CC(=O)Nc1nc(C(=O)NCc2ccc(OC(C)C)nc2)cs1`, which “Percent Effect” value is on record?
The value was -75.22%.

Which “Percent Effect” value does the source give for `CC(C)CNC(=O)CSC1CCc2ccccc2NC1=O` (stereo unspecified) here?
Its value is -170.7%.

Which “Percent Effect” value does the source give for `CN(CCOCC1CC1)C(=O)Nc1ccc([S+](C)[O-])cc1` (stereo unspecified) here?
Its value is -126.1%.

For `O=C(c1cnccn1)N1C[C@@H]2CC[C@H](C1)N(S(=O)(=O)c1cccnc1)C2`, which “Percent Effect” value is on record?
The value was -81.69%.

Which “Percent Effect” value does the source give for `O=C(NCC(O)C1CC1)Nc1cnn(Cc2ccccc2)c1` (stereo unspecified) here?
Its value is -47.94%.

How did the “Percent Effect” value turn out when `COCC(=O)NC1CC2(CCN(CCO)CC2)c2ccccc21.O=C(O)C(F)(F)F` (stereo unspecified) was run?
The value was -47.31%.

Which “Percent Effect” value does the source give for `O=C(O)C(F)(F)F.c1cnc(N2C[C@@H]3COC[C@]3(COCC3CCCC3)C2)nc1` here?
The value was -62.66%.

`CN(Cc1ccccc1)c1ncccc1CNC1CCC1` was tested. Which “Percent Effect” value did it give?
The value was 69.98%.

Which “Percent Effect” value does the source give for `Cc1ncc(C(=O)N2CCCCC2c2nc3cc(F)ccc3[nH]2)c(O)n1` (stereo unspecified) here?
Its value is -22.18%.
